# Compound activity: PubChem BioAssay, several laboratories
# Beta cell apopt – beta cell apoptosis inhibition; INS-1E cytokine-induced death, ATP luminescence, 48 h; percent of positive-control rescue, neutral wells zero; protection from apoptosis, % (test concentration not listed); 300,000 tested, 0.8% active;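 active = Every replicate reaches about 75%, or at least half do and their mean reaches it too, limit read from the data; inconclusive = At least half of replicates reach the limit but their mean does not; inactive = Under half of replicates reach the limit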;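 also: 0% = cytokine-treated negative control wells and 100% = positive control rescue; higher means more ATP so stronger rescue from cytokine killing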
# Jurkat NFkB inh – lowers PMA/ionomycin-induced NF-kB signal in Jurkat cells; PMA/ionomycin-induced NF-kB luciferase reporter, luminescence; inhibition, % at 4 µM; 330,000 tested, 0.53% active; AID 435003; in the data active = inhibition above about 50%
# Shn3 3UTR inh – Schnurri-3 reporter inhibition in Clone20 osteoblasts; Clone20 osteoblast Shn3 3'UTR firefly luciferase, 24 h; inhibition, % at 12.5 µM; 360,000 tested, 0.52% active;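 active = mean inhibition of at least 75% with every replicate also reaching 75%; inconclusive = mean inhibition at least 75% but some replicate below; inactive = mean inhibition below 75%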;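 also: 0% = median of neutral control wells and 100% = pilot-screen positive control compound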
# 697 NFkB inh – lowers PMA/ionomycin-induced NF-kB signal in 697 B cells; 697 B-cell NF-kB luciferase reporter, 16 h; inhibition, % at 4 µM; 330,000 tested, 0.33% active; in the data active = inhibition above about 35%
# Calb FLC – C. albicans growth modulation with fluconazole | AID 1979 | 300,000 tested, 0.57% active | growth inhibition, % (test concentration not listed) | C. albicans CaCi-2 (fluconazole-resistant clinical isolate) + fluconazole, Alamar Blue growth, 48 h;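 active = growth inhibition above about 58% in most replicates, limit read from the data, passing the limit was not always enough; inconclusive = exactly half the replicates above a set limit; inactive = most replicates below a set limit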;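 also: all wells also contain fluconazole at 8 µg/ml as a sub-toxic cotreatment; 0% = median of DMSO wells and 100% = median of geldanamycin control wells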
# 697 NFkB conf – lowers PMA/ionomycin-induced NF-kB signal in 697 B cells | shares compounds with 697 NFkB inh | 697 B-cell NF-kB luciferase, 16 h | inhibition, % at 4 µM | 2,000 tested, 35% active | AID 449746; in the data active = inhibition mostly above about 28%, no sharp cut-off; inactive = mostly below about 22%
# Starred values were filed as active, the others as inactive; i = inactive; u = inconclusive; x = no result given. Shown are actives, neighbours in structure and some others; about 2% of the full set was active somewhere.
SMILES,Beta cell apopt,Jurkat NFkB inh,Shn3 3UTR inh,697 NFkB inh,Calb FLC,697 NFkB conf
COc1ccc(N=Nc2ccc(CO)cc2)cc1,-1,-141,-55,-324,-13,-241
CCn1c(=O)c([N+](=O)[O-])c(N2CCSCC2)c2ccccc21,-4,9,18,-27,-3,x
CC1(C)CC(NC(=O)c2cc(Cl)ccc2Cl)CC(C)(C)N1,-3,6,-11,9,14,x
CCn1c(SCC(=O)Nc2cccc(OC)c2)nc2c(c1=O)SCC2,x,19,11,6,-11,x
CC(=C/c1ccco1)/C=N/NC(=O)CSc1nnc(SCc2ccc(C)cc2)s1,-3,-2,-12,52*,17,50*
Cc1ccnc(NC(=O)CCC(=O)N(CC(=O)NCc2ccc(F)cc2)Cc2ccccc2)c1,-21,-13,-9,17,-9,x
COc1ccc(-n2nnnc2S(=O)(=O)CC(=O)N2CCCCC2)cc1,4,15,92*,39*,x,60*
O=C(Nc1ccc2c(c1)OCO2)c1cc(C2CCCCN2C(=O)CCCc2ccccc2)on1 (stereo unspecified),x,x,25,x,x,x
NNC(=O)c1cccc(COc2ccc3c(c2)CCC3)c1,x,9,21,56*,-25,-30
Cc1ccc(S(=O)(=O)/C(C#N)=C/c2c(N3CCN(Cc4ccccc4)CC3)nc3ccccn3c2=O)cc1,0,-11,0,-6,1,x
COc1ccccc1-n1c(SCC(=O)Nc2cc(C)on2)nc2c([nH]c3ccccc32)c1=O,0,20,6,19,18,x
C=CCN(C(=O)CCC(=O)Nc1cc(C)on1)C(C(=O)NC(C)(C)C)c1ccc(OC)cc1 (stereo unspecified),-20,-7,-1,3,0,x
Cc1ccn2c(c1)nc(=S)n2C(=O)c1ccccc1,10,-119,16,i,-5,-405
Cc1cccc(NC(=O)c2nc[nH]c2C(=O)Nc2cc(Br)ccc2F)c1,x,x,11,x,x,x
Cc1ccc(NC(=S)Nc2ccc(S(=O)(=O)Nc3ncccn3)cc2)c(C)c1,4,-1,-1,50*,5,14
Cc1ccc(-n2c(-c3ccccc3)c[n+]3c2CCc2ccccc2-3)c(C)c1,130*,33,u,49*,102*,28*
CCOC(=O)c1sc(NC(=O)C2CC2)cc1C,x,0,6,3,26,x
Oc1ccc(N=Nc2ccc3c(c2)OCO3)c2ccccc12,99*,16,x,-306,2,-22
O=[N+]([O-])c1ccc(CN2CCN(c3ccccc3)CC2)o1,-8,3,1,7,-15,x
Cc1ccc(S(=O)(=O)NCCC2=CCCCC2)cc1C(N)=O,34,19,73,-26,14,x
Cc1ccc(CNC(=O)C(=O)NCCCn2ccnc2)cc1,1,13,5,38*,-1,2
CC1CC(C)(C)Nc2ccc(OC(=O)c3ccco3)cc21 (stereo unspecified),-20,4,51,53*,21,63*
Cc1ccc(CSCC(=O)N(C)CC(=O)Nc2ccccc2C(F)(F)F)cc1,-1,18,1,7,1,x
O=C1N[C@H](C(=O)O)CS1,x,-5,x,5,-4,x
Cc1sc2nc(C3CC3)nc(SCC(=O)N3c4ccccc4CC3C)c2c1C (stereo unspecified),9,-75,61,i,23,i
SMILES,Beta cell apopt,Jurkat NFkB inh,Shn3 3UTR inh,697 NFkB inh,Calb FLC,697 NFkB conf
Cn1cc(SCC(=O)NCc2ccc(F)cc2)c2ccccc21,0,-9,5,40*,34,-8
O=C1OCC/C1=C\OCCCO/C=C1\CCOC1=O,-5,-14,4,-4,-1,x
CN1c2ccccc2C(C)(C)C12CC(c1cccc(S(=O)(=O)N3CCCC3)c1)=NO2 (stereo unspecified),37,-66,50,i,u,i
Cc1ccc(NC(=O)c2ccc(-c3nn(C)c(=O)c4ccccc34)cc2)cc1,-3,21,21,42*,26,14
CC1=C(C#N)C(Nc2cccc(C)n2)(C(F)(F)F)C(=O)N1 (stereo unspecified),-4,-1,-8,15,-18,x
CCC(=O)N1c2ccccc2[C@@H](N(C(C)=O)c2ccccc2)C[C@H]1C,x,5,-24,51*,6,38*
CCOC(=O)C1CCN(C/C=C/c2ccccc2OC)CC1,0,1,-11,38*,10,-2
Nc1nc(C(=O)N2CCOCC2)nn1S(=O)(=O)c1ccc(Cl)cc1,-4,-7,-10,6,17,x
O=C(NCc1cccc(C(F)(F)F)c1)c1ccc2nc([C@@H]3O[C@H](CO)[C@@H](O)[C@H]3O)[nH]c2c1,x,x,8,x,x,x
CCN(CC)CCOC(=O)c1ccc(NC(=O)COc2cc(=O)n(CC)c3ccccc23)cc1,-4,5,-10,39*,-19,45*
COc1ccccc1N1CCN(C(=O)C2CC2)CC1,x,-8,-3,-7,4,x
COc1ccc(-c2coc3c(C(=O)NCc4ccc(C(F)(F)F)cc4)cccc23)c(C)c1,x,x,49,x,x,x
CCOC(=O)COc1cc(=O)n(CC)c2ccccc12,-5,0,-11,26,18,x
CCCCN(C(=O)C(C)Oc1ccc(Br)cc1)c1c(N)n(Cc2ccccc2)c(=O)[nH]c1=O (stereo unspecified),-4,-1,6,9,8,x
COc1ccc(OC)c(NC(=O)c2[nH]c(C)c(C(C)=O)c2C)c1,2,-3,-16,36*,-37,33*
Cc1ccc2oc(/N=C(\N)NC(=O)C3CC3)nc2c1,-3,-23,3,-265,-8,-325
COc1cc2c(c3ccccc13)CCCC2=O,x,x,3,x,x,x
CCn1c(=O)cc(OCC(=O)N(C)C2CCCCC2)c2ccccc21,-3,-2,-11,39*,-4,44*
COCc1ccc(C(=O)N2CCC(CCC(=O)Nc3cccc(C)c3)CC2)s1,3,19,-2,39*,-16,17
CC(C)c1[nH]nc2c1C(c1ccco1)C(C#N)=C(N)O2 (stereo unspecified),0,7,-17,49*,18,30*
Brc1ccc(-c2cn3nc4c(nc3n2)CCCC4)cc1,-3,-115,12,-138,-2,x
CCCc1nc2nc(C)c(NS(=O)(=O)c3ccc(C)c(C)c3)c(=O)n2[nH]1,x,x,10,x,x,x
Cc1ccc(NC(=O)c2ccc3c(c2)OCCO3)cc1,2,-139,-2,-252,2,-211
COc1ccc(C(=O)N/N=C/c2ccc(OC)c(CN3CCCc4ccccc43)c2)cc1,14,-3,25,44*,-24,29*
CCOC(=O)N1CCC(NC(=O)c2cc3c(-c4ccc(OC)c(OC)c4)nn(C)c3s2)CC1,13,-6,27,41*,10,25
Cc1ccc2c(=O)n3c(nc2c1)C(C)NC(=O)c1cccnc1-3 (stereo unspecified),x,x,-1,x,x,x
Cc1ccc(C(=O)c2cccc(N)c2)cc1C,-4,-5,2,37*,-2,-12
NS(=O)(=O)c1ccc(CCNC(=S)NC(=O)c2ccccc2Br)cc1,3,3,46,-12,x,x
